The record followed here is the OligoGym collection.
Note: reference of the scale not given here.

For one experiment, the target named is NEURL2. Description: pooled miR-30 sensor sort-seq; sequence = guide strand. Conditions: shRNA.
On to ATCGGGCAGAGAAAACTCGGGA, for which the sensor-assay potency score (higher = more potent) is -0.832.

For ATGATGTGCATGTCGGCCGTGC, the sensor-assay potency score (higher = more potent) is -0.877.

As to AAACACGTCCACCACCGCGTAG, the sensor-assay potency score (higher = more potent) is -1.26.

For TATGGTTCCACGAGGAGGGTTG, the sensor-assay potency score (higher = more potent) is -0.457.

For the sequence TGTGGAAGCAAACACGTCCACC, the sensor-assay potency score (higher = more potent) is -1.66.

As for TTTCTCCTCGATCTCGACCAGG, the sensor-assay potency score (higher = more potent) was -0.592.

Regarding TTTATTTCTGGTCTTGGCTGGC, the sensor-assay potency score (higher = more potent) is -0.107.

Regarding TTCTCCTCGATCTCGACCAGGA, the sensor-assay potency score (higher = more potent) is -0.684.

With TTGTGGAAGCAAACACGTCCAC, the sensor-assay potency score (higher = more potent) was -0.451.

As to TCTTTGTGGAAGCAAACACGTC, the sensor-assay potency score (higher = more potent) was -1.58.

For TAGGCGGCACAGAGTCTGCAGG, the sensor-assay potency score (higher = more potent) was -1.34.

The target in another experiment is NEUROD6. The experiment is described as above. The note with it: shRNA.
For TAAGTTGTCCAGAGCGTCGTTG, the sensor-assay potency score (higher = more potent) is -0.475.

Take TTTGTCTTAATTAGACAGGGGA: the sensor-assay potency score (higher = more potent) was -0.0326.

Consider TTAAGTTGTCCAGAGCGTCGTT, for which the sensor-assay potency score (higher = more potent) was -0.144.

For TTTTCATCTTCCTCTTCCCTGT, the sensor-assay potency score (higher = more potent) was -0.025.

As for TTCTCTAGAAAACTTTCTGCAC, the sensor-assay potency score (higher = more potent) was -0.894.

For TGTCTCCTGAACTTGACCCTTT, the sensor-assay potency score (higher = more potent) was -0.00785.
